From PubChem BioAssay
Sa helicase inh – S. aureus DNA helicase inhibition; purified S. aureus helicase, fluorescence unwinding assay; inhibition, % (test concentration not listed); 0.05% of 120,000 active; in the data active = inhibition above about 25%, passing the limit was not always enough;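 note: 0% = mean of negative control wells and 100% = mean of positive control wells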
Sa growth 42C – inhibitors of Staphylococcus aureus growth at 42 °C; S. aureus RN4220 growth, OD600, 20 h; hits give low values; relative growth, % (no concentration beside the values); 0.53% of 170,000 active; AID 720641;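 active = relative growth at most 50% at the other temperature and 20+ points below 30 °C, or under 10% at both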
Starred values were filed as active, the others as inactive; / = no result given. Only a selection was taken, and hits are over-represented in it overall.

SMILES	Sa helicase inh	Sa growth 42C
C=CCn1c(=S)sc2c(=O)n(Cc3ccc(C#N)cc3)cnc21	-8	89
Cc1ccc(N2C(=O)NC(=O)/C(=C\c3ccccc3)C2=O)cc1	9	95
Cc1cccc(-c2noc(CCCC(N)=O)n2)c1	-14	104
O=C1/C(=C/c2cccnc2)c2ccccc2N1c1ccccc1	14	8.4*
NC(=O)c1ccc(OCC(=O)N(c2ccccc2)C2CCS(=O)(=O)C2)cc1 (stereo not given)	14	91
CCC(C)Nc1nc(OC(C(F)(F)F)C(F)(F)F)nc(N(CC)CC)n1 (stereo not given)	4	100
CC(C)n1c(=S)[nH]c2scc(-c3cccs3)c2c1=O	9	3.9*
O=C(NCCN1CCOCC1)Nc1c[nH]c2ccccc12	13	3.2*
Fc1ccc(Cn2nnc(-c3cccc(C(F)(F)F)c3)n2)cc1Cl	/	100
O=C(CCOc1ccccc1)OCCN1CCCC1=O	-2	123
CC(=O)NC1=CC(=O)c2nonc2C1=O	19	-0.7*
O=C(Nc1nnc(-c2cccs2)o1)c1ccccc1	-19	/
CC(=O)Oc1ccccc1C(=O)Nc1ccc(C(N)=O)cc1	13	103
S=C(Nc1cccnc1)Nc1cccnc1	14	99
CCS(=O)(=O)c1oc(-c2ccc(F)cc2)nc1S(=O)(=O)c1ccccc1	/	2.2*
NC(=O)N/N=C/c1cn(-c2ccccc2)nc1-c1ccccc1	-5	83
OC1(c2ccc(Cl)cc2Cl)CSC(=S)N1Cc1ccco1 (stereo not given)	13	83
O=C(O)/C=C/C(=O)c1ccc(C2CCCCC2)cc1	/	-0.9*
COC(=O)CNc1ccccc1OC	12	99
CCCCc1ccc(Nc2cc(C)nc(-n3nc(C)cc3C)n2)cc1	/	22
CN1C(=O)/C(=C2\SC(N3CCCCCC3)=NC2=O)c2ccccc21	43*	111
COc1cccc(C(=O)N=c2sc3cc(Cl)ccc3n2C)c1	5	/
O=C(CCN1C(=O)c2ccccc2C1=O)Oc1ccc(Cl)cc1	4	114
O=C(Nc1cccc(Br)c1)Nc1nc2c(s1)CCCCCC2	/	37*
CN1C(=O)CC(=O)N(C)c2cc(S(=O)(=O)N(C)Cc3ccccc3)ccc21	/	-1.7*
SMILES	Sa helicase inh	Sa growth 42C
CCCN1C(C(=O)c2ccccc2)=C(OC(=O)c2ccc(F)cc2)c2ccccc2S1(=O)=O	/	26
CCN1C(=O)c2ccccc2Sc2ccc(NC(=O)Nc3ccccc3OC)cc21	/	111
Cc1onc(-c2ccccc2Cl)c1C(=O)N[C@@H]1C(=O)N2[C@@H]1SC(C)(C)[C@@H]2C(=O)O	/	0.0*
CC(C)(CNC(=O)Cc1ccsc1)N1CCOCC1	-6	95
O=C(/C=C(\O)c1ccccc1)C(=O)Nc1cccc(F)c1	20	-0.6*
CN(CC1CCCO1)S(=O)(=O)c1ccc(C(=O)Nc2nnc(-c3ccccc3)o2)cc1 (stereo not given)	8	-0.1*
O=C1CSC(=S)N1c1cccc(C(F)(F)F)c1	-2	/
CNC(=O)C12CCC(C)(C(=O)C1)C2(C)C (stereo not given)	-3	93
O=c1c(-c2ccn(-c3ccccc3)n2)c(O)c2ccccc2n1-c1ccccc1	-3	99
COC(=O)C(C)Sc1ncc(-c2ccccc2)nn1 (stereo not given)	-2	108
CCN(CC)C(=O)c1sc(NC(=S)N(C)Cc2cn(CC)nc2C)c(C(=O)OC)c1C	4	0.8*
Cc1ccc(NC(=O)c2ccc(=O)n(CC(=O)Nc3cccc(C)c3)n2)cc1	/	114
Cn1ccsc1=NC(=O)/C=C/c1ccc(S(=O)(=O)N2CCCCCC2)cc1	33	99
COC(=O)c1c(COc2ccccc2)n[nH]c1C	/	113
COC(=O)c1ccc(NC(=O)COC(=O)c2cccc(N(C)C)c2)cc1	10	98
C=CCn1c(=N)n(CC(=O)c2ccc(-c3ccccc3)cc2)c2ccccc21	13	5.3*
Cc1onc(-c2ccccc2Cl)c1C(=O)NC1=NCCS1	9	111
COc1ccc(C(c2ccc3cccnc3c2O)N2CCCC2)cc1 (stereo not given)	-20	96
Cc1cc(C)n(-c2nc(NC(C)C)nc(NC(C)C)n2)n1	7	-0.4*
CCC(C)(C)NC(=O)Cn1nnc(-c2ccc(OC)cc2)n1	2	106
O=C(NCc1ccc(Cl)cc1)c1cccnc1OCC(F)(F)F	-16	95
Cc1ccc(C)c(NC(=S)NCCCO)c1	7	98
CCOC(=O)c1sc(SC#N)c(-c2ccccc2)c1N	25	1.1*
COC(=O)c1sc(N2CCCC2)c(C#N)c1-c1cccs1	/	103
CCCCCNC(=O)CCCCCn1c(=O)[nH]c2ccsc2c1=O	/	95
Fc1ccc(-c2csc(-c3cccs3)n2)cc1	/	45*
